We go through 40 compounds from PubChem BioAssay (EPA / NIEHS).

Calls of active or inactive are those of the source. Rule for the calls: active = hit-call score of the fitted dose curve at least 0.9, where 1 is the maximum; inactive = score below 0.9.

The term AC50 denotes the concentration giving half of the maximal activity seen.

This assay deals with Cellular tumor antigen p53 (Homo sapiens) (UniProt P04637). Put plainly: ATG_p53_CIS: Attagene CIS-FACTORIAL HepG2 Assay for human p53 Transcription Factor (AID 2282994). As to conditions: HepG2 p53 cis-element reporter, Attagene mRNA; actives raise or lower the signal. The method, then: ATG_CIS is a cell-based, multiplexed-readout assay that uses HepG2, a human liver cell line, with measurements taken at 24 hours after chemical dosing in a 24-well plate.ATG_p53_CIS is one of 52 assay component(s) measured or calculated from the ATG_CIS assay. It is designed to make measurements of mRNA induction, a form of inducible reporter, as detected with fluorescence intensity signals by Reverse transcription polymerase chain reaction (RT-PCR) and Capillary electrophoresis technology.Data from the assay component ATG_p53_CIS was analyzed into 1 assay endpoint. This assay endpoint, ATG_p53_CIS, was analyzed with bidirectional fitting relative to DMSO as the negative control and baseline of activity. Using a type of inducible reporter, measures of mRNA for gain or loss-of-signal activity can be used to understand the reporter gene at the transcription factor-level as they relate to the gene TP53. Furthermore, this assay endpoint can be referred to as a primary readout, because this assay has produced multiple assay endpoints where this one serves a reporter gene function. To generalize the intended target to other relatable targets, this assay endpoint is annotated to the dna binding intended target family, where the subfamily is tumor suppressor.
Sequence of Cellular tumor antigen p53 (Homo sapiens) (P04637 whole entry, looked up): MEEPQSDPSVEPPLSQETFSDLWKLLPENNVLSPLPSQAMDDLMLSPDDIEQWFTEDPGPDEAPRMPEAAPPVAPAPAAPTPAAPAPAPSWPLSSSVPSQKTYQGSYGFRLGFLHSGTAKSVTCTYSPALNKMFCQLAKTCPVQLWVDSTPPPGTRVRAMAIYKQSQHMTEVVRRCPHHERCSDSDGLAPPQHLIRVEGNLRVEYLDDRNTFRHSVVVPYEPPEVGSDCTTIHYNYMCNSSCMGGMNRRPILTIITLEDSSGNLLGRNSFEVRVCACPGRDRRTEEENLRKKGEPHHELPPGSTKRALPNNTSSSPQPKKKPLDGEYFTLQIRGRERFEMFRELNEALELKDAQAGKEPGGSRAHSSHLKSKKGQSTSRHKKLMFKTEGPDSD
Human liver HepG2 cells are transiently transfected with multiple reporter transcription units (MRTUs) in 6-well plates using FuGene 6 reagent (Roche; 3 ml FuGene/1 mg DNA). The MRTU constructs are regulated by a cis-regulating element (promoter). […] A major difference between the CIS and TRANS system is that in CIS activities of endogenous TFs are measured, whereas the TRANS assay evaluates changes in activities of exogenous, chimeric NR-Gal4 proteins. […] At the end of 24 hour incubation, total RNA was isolated using TriZol reagent (Invitrogen). The isolated RNA is then reverse-transcribed using oligo(dT) primer and Mo-MLV reverse transcriptase (Invitrogen) with DNAse I (Ambion) treatment for 30 min. The one-tenth of the produced cDNA was amplified by PCR using Taq DNA polymerase (Invitrogen) and two reporter sequence-specific primers. The PCR products were fluorescently labeled by primer extension with 6-arboxyfluorescein (6-FAM) 5'-labeled reporter sequence-specific primer (2 min at 95 C, 20 s at 68 C and 10 min at 72 C) and these products were digested with 5U of HpaI (New England Biolabs) for 2h at 37 C. The fragments were purified using Qiaquick PCR columns (Qiagen), analyzed on an ABI 3130xL genetic analyzer (Applied Biosystems) with peak positions identified by using a set of X-rhodamine (ROX)-labeled MapMarker1000 molecular weight standards (BioVentures). The raw capillary electrophoresis data was processed using Attagraph software (Attagene).
As to `COc1ccccc1[N+](=O)[O-]`, the compound was classed as inactive.
For `CCCCCCCCSCCO`, the outcome was inactive.
The same measure, in the same setting: then `COC(=O)c1cccnc1`, with “inactive”; and `CCCC(=O)c1ccccc1`, with “inactive”; and `CC(=O)O[C@@H]1CC2CCC1(C)C2(C)C` (stereo not given in full), with “inactive”.
For `C=CCOC(=O)CCCCCC`, the compound was called inactive.
Consider `C=CCCCCCCCCCC`, for which the compound was classed as inactive.
In the case of `CN1CCOCC1`, the call was inactive.
In the case of `OCc1ccc(Cl)cc1Cl`, the compound was called inactive.
Turning to `C=C(C)C(=O)OCCOC1CC2CC1C1C=CCC21` (stereo not given), the call was inactive.
Take `CCOC(=O)CC(C)O` (stereo not given): the compound was called inactive.
Regarding `Cc1ccc(N)c(S(=O)(=O)O)c1`, the result was inactive.
Regarding `C=CC(=O)OCCC#N`, the AC50 was 164 µM (active).
On to `O=C(O)c1ccc(O)cc1`, for which the compound was called inactive.
Regarding `COC(=O)Nc1ccc(Cl)c(Cl)c1`, the compound was called inactive.
Turning to `CCCCCCC(CO)CCCC` (stereo not given), the outcome was inactive.
Take `OCC(O)c1ccccc1` (stereo not given): the call was inactive.
On the same count and under the same terms, then `O=C(Nc1ccc([N+](=O)[O-])cc1)Nc1ccc([N+](=O)[O-])cc1` (tested in a mixture with another compound), with “inactive”; and `N#Cc1cscn1`, with “inactive”.
With `C[Si](C)(C)O[Si](C)(C)C`, the outcome was inactive.
The same measure, in the same setting: then `C[C@H]1C[C@@H](O)CC(C)(C)C1`, with “inactive”; and `CCCC(O)C(O)CO` (stereo not given), with “inactive”; and `Nc1ccc(N)c2c1C(=O)c1ccccc1C2=O`, with “inactive”.
Consider `Cc1[nH]c(=O)c(C#N)cc1-c1ccncc1`, for which the call was inactive.
For `OCc1cccc(Oc2ccccc2)c1`, the result was inactive.
Consider `NC1CCCCC1N` (stereo not given), for which the outcome was inactive.
On the same count and under the same terms, with `C=CC(C)C#N` (stereo not given) the entry was “inactive”; with `CCc1ccc(O)c(OC)c1`, “inactive”.
With `CC(C)C(OC(=O)c1ccccc1)C(C)(C)COC(=O)c1ccccc1` (stereo not given), the result was inactive.
`CC(=O)OCCCc1ccccc1`: the compound was called inactive.
For `CN(C)C(=O)Nc1ccc(Oc2ccc(Cl)cc2)cc1`, the call was inactive.
Still for that read-out and setting: with `CCCCC(CC)C(=O)OC(C)C` (stereo not given) the entry was “inactive”; with `OCCCCC(O)CO` (stereo not given), “inactive”; with `CCCC(=O)C(CC)Sc1ccoc1C` (stereo not given), “inactive”.
For the compound `O=C(CS)OCCOC(=O)CS`, the AC50 is 100 µM (active).
Turning to `CCCCCCCCCCCCCCCC(=O)OC/C=C(C)/C=C/C=C(C)/C=C/C1=C(C)CCCC1(C)C`, the compound was classed as inactive.
In the case of `COCCOC(=O)c1ccccc1C(=O)OCCOC`, the compound was called inactive.
Turning to `COC(=O)c1ccc(OC)cc1`, the compound was classed as inactive.
Consider `Cc1ccc(S(=O)(=O)Oc2ccc(N=Nc3ccc(-c4ccc(N=Nc5c(O)ccc6cc(S(=O)(=O)O)cc(S(=O)(=O)O)c56)c(C)c4)cc3C)cc2)cc1`, for which the call was inactive.
Consider `CC=Cc1ccc(OC)c(OC)c1`, for which the result was inactive.
